We go through 87 compounds from PubChem BioAssay AID1974 (The Scripps Research Institute Molecular Screening Center, 2009).

Structures are written as SMILES. In all, about 300,000 compounds went through this assay and about 3,200 (1.1%) were called active. The sample as a whole holds a higher share of actives than the screen did. Values without a mark were called inactive.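 How the source made its calls: active means inhibition above the campaign mean inhibition plus 3 SD (cut at about 35% in these data); inactive means the rest.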

Broadly, the inhibition is the drop in the measured response relative to a control, in per cent.

Sequence of Glutathione S-transferase omega-1 (Homo sapiens) (P78417 whole entry, looked up): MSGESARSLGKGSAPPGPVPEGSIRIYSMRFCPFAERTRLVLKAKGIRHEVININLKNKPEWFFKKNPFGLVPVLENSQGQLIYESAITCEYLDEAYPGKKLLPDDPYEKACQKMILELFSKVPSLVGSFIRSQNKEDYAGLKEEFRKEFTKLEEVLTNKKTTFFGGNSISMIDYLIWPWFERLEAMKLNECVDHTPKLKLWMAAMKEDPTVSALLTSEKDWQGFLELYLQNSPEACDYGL

The test has as its target Glutathione S-transferase omega-1 (Homo sapiens) (UniProt P78417). Kind of test: human GSTO1 enzyme inhibition – biochemical, fluorescence polarization, counter-screen for RBBP9 inhibitor project, primary screen (AID 1974).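 Further: 0% = GSTO1-1 with DMSO and 100% = wells lacking GSTO1-1 enzyme.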 The following applies: recombinant GSTO1, activity-based probe fluorescence polarization; at 5.96 µM; stronger effect = higher value.
`COc1ccc(C(C(=O)NC2CCCCC2)N(C(=O)c2snc(C(N)=O)c2N)c2ccccc2OC)cc1` (configuration not stated): the inhibition was -5.23%.

In the case of `CCc1nnc(NC(=O)CCC(=O)O)s1`, the inhibition was 3.28%.

With `CCOC(=O)c1c(NC(=O)c2ccc(S(=O)(=O)N(C)CC3CCCO3)cc2)sc2c1CC(C)(C)NC2(C)C` (configuration not stated), the inhibition was 55.4% (active).

With `Brc1ccc(CSc2ccc(-c3ccco3)nn2)cc1`, the inhibition is -3.33%.

Turning to `c1ccc(NCc2cccc3ccccc23)nc1`, the inhibition was -6.32%.

Take `COc1ccc(NS(=O)(=O)c2ccc(C)c(C(=O)NNC(=O)c3csc(N4CCOCC4)n3)c2)cc1`: the inhibition is -5.75%.

For `CN1CCN(/N=C/c2ccc(-c3ccc([N+](=O)[O-])cc3)o2)CC1`, the inhibition is 3.62%.

With `CCOC(=O)c1c(C)[nH]c(C(=O)OCC(=O)N2CCCC2=O)c1C`, the inhibition is -4.82%.

Regarding `CCCCN1C(N)=NC[C@@H]1Cc1ccccc1`, the inhibition was -4.9%.

In the case of `OCC[C@H]1C[C@@H](O)[C@H](O)[C@@]2(OCCc3ccccc32)O1`, the inhibition was 7.38%.

`O=C(NCc1ccccn1)c1ccc2nc(-c3ccco3)c(-c3ccco3)nc2c1`: the inhibition is 82.7% (active).

On to `COCC(C)OC(=O)c1c(N)n(CCCN2CCOCC2)c2nc3ccccc3nc12` (configuration not stated), for which the inhibition was 11.9%.

With `COc1ccccc1N(C)S(=O)(=O)c1ccc(Cl)c(C(=O)Nc2ccncc2)c1`, the inhibition is 1.75%.

As for `CC(C)CN(C(=O)COC(=O)c1ccc(Cl)c(N)c1)c1c(N)n(Cc2ccccc2)c(=O)[nH]c1=O`, the inhibition is 3.23%.

Turning to `O=C(c1cc(-c2ccc(Cl)s2)nc2ccccc12)N1CCOCC1`, the inhibition was -12.9%.

As for `CC(=O)N1CCN(C(=O)c2cc(-c3ccc(C)o3)nc3ccccc23)CC1`, the inhibition was 5.42%.

Regarding `CC1C(=O)Nc2ccccc2N1C(=O)c1ccc(F)cc1F` (configuration not stated), the inhibition is 52.8% (active).

As for `CCOC(=O)c1ccc(NC(=O)c2c(N)n(C)c(=O)[nH]c2=O)cc1`, the inhibition was -7.15%.

Regarding `CC(C)Oc1ccc(C(CC(=O)N2CCOCC2)C(C)C)cc1` (configuration not stated), the inhibition was 10.3%.

As for `COc1ccc(-n2ncc3c(SCC(=O)NNC(C)=O)ncnc32)cc1`, the inhibition is -13%.

Regarding `O=c1[nH]c(SCc2ccccc2)nnc1-c1ccccc1`, the inhibition was -7.41%.

Regarding `CCC(c1nnc(SCC(=O)NNC(=O)c2ccccc2)n1Cc1ccccc1)N(C)C` (configuration not stated), the inhibition was 1.64%.

Regarding `COc1ccc(N2CCN(C(=O)CCNC(=O)c3ccc(Br)cc3)CC2)cc1`, the inhibition is -8.57%.

With `CC(CCN1CCN=C1N(C)C)c1ccccc1` (configuration not stated), the inhibition was 4.27%.

For the compound `NC(=O)CSc1nnc(NC(=O)c2ccc3ccccc3c2)s1`, the inhibition is -7.13%.

As to `C#CCOCCOCCOCCNc1nc(N2CCN(C(=O)[C@H](CCCCN)n3cc(CCC(=O)O)nn3)CC2)nc(N2CCN(C(=O)[C@H](CCCCN)n3cc(CC(C)O)nn3)CC2)n1` (some centres not stated), the inhibition is 5.45%.

As for `O=S(=O)(ON(c1ccccc1)S(=O)(=O)c1ccccc1)c1ccccc1`, the inhibition was -0.47%.

Regarding `NNC(=O)c1oc2nc(-c3ccccc3)cc(-c3ccco3)c2c1N`, the inhibition is 38.1% (active).

For the compound `COC(=O)c1cccc(NC(=O)CN2CCC(NC(=O)c3cc(OC)c(OC)c(OC)c3)CC2)c1`, the inhibition was 48.5% (active).

With `COc1ccc(OCCCC(=O)OC(C)C(=O)Nc2ccccc2[N+](=O)[O-])cc1` (configuration not stated), the inhibition is -0.91%.

As for `CCCC1C(=O)N2C(N(C)C)=Nc3ccc(C)cc3N2C1=O` (configuration not stated), the inhibition is -1.7%.

For `CCOc1ccc(C(C)=O)cc1COC(=O)CN1C(=O)NC2(CCCC2)C1=O`, the inhibition is 10.1%.

In the case of `COc1ccc(Cl)cc1NC(=O)CN1CCN(C(=O)N2CCOCC2)CC1`, the inhibition was 1.76%.

Turning to `COc1ccc(C(=O)OCC(=O)c2ccc(Cl)s2)c(OC)c1OC`, the inhibition was 2.69%.

With `Cc1cccc(NC(=O)c2ccc(S(=O)(=O)N(C)CC3CCCO3)cc2)c1C` (configuration not stated), the inhibition was -5.06%.

As to `Cc1ccc(C(=O)N/N=C/c2cccc3ccccc23)cn1`, the inhibition is 0.98%.

Turning to `O=C(Cc1cc(=O)[nH][nH]1)N/N=C/c1ccccc1[N+](=O)[O-]`, the inhibition was 49.5% (active).

As to `CCN(CC)CCn1c2c(c(SCC(=O)Nc3nc4ccccc4s3)nc1=O)CCCC2`, the inhibition is -6.43%.

Take `COc1ccc(S(=O)(=O)N2CCOCC2)cc1NC(=O)COc1ccccc1`: the inhibition is 13.6%.

With `CC1(C)Cc2ccccc2-c2nc(CN3CCOCC3)[nH]c(=O)c21`, the inhibition was -0.05%.

As for `Cc1ccc(N(Cc2cc(=O)[nH]c3ccccc23)C(=O)CCl)cc1`, the inhibition was 80% (active).

Regarding `CCN1CC=C2C(C#N)=C(N)C(C#N)(C#N)[C@H](c3ccoc3)[C@H]2C1`, the inhibition was 38% (active).

As to `CCCCC1=CC2=CC(=O)C(C)(OC(=O)CC)C(=O)C2=CN1CCCOC(C)C` (configuration not stated), the inhibition is 19.3%.

Turning to `CCc1ccc(Nc2n[n+](-c3ccccc3)c(-c3cccc(Cl)c3Cl)s2)cc1`, the inhibition is 5.75%.

Regarding `CCOC(=O)c1cc(Sc2ccccc2N)cc(C(=O)OCC)n1`, the inhibition was 8.34%.

Consider `Oc1ccc(N=Cc2sc3ccccc3c2Cl)cc1`, for which the inhibition is 87.7% (active).

On to `Cc1ccc(/C=C2\SC(=S)N(CCC(=O)Nc3ccc(O)cc3)C2=O)cc1`, for which the inhibition is -1.64%.

On to `Cc1ccc(-c2nn(-c3ccc(F)cc3)cc2C(=O)NCC(c2cccs2)N2CCOCC2)cc1` (configuration not stated), for which the inhibition was -3.34%.

Turning to `COc1ccccc1CCCNC(=O)C1CCC(=O)N(CCN2CCOCC2)C1` (configuration not stated), the inhibition was 63.1% (active).

For the compound `NC(=O)C1=C[C@@H](c2ccc3c(c2)OCO3)C[C@@H](OCCCCO)O1`, the inhibition was 14.6%.

Regarding `O=C(CN1C(=O)C2C3CCC(C3)C2C1=O)Oc1ccc2ccccc2c1` (configuration not stated), the inhibition is 12.6%.

In the case of `O=C(OCC1O[C@@H](OC(=O)c2cc(O)c(O)c(O)c2)[C@@H](OC(=O)c2cc(O)c(O)c(O)c2)[C@@H](OC(=O)c2cc(O)c(O)c(O)c2)[C@@H]1OC(=O)c1cc(O)c(O)c(O)c1)c1cc(O)c(O)c(O)c1` (some centres not stated), the inhibition was 43.9% (active).

For `Cc1ccc(N(Cc2cc3ccccc3[nH]c2=O)C(=O)c2cccs2)cc1`, the inhibition was 0.73%.

Take `COCCN1C=C2C(=O)C(C)(OC(=O)C3CCCC3)C(=O)C=C2C=C1c1ccsc1` (configuration not stated): the inhibition was 45.6% (active).

Turning to `OCCn1c(-c2ccccc2)csc1=Nc1ccccc1`, the inhibition is -1.25%.

In the case of `CCN1C(=O)[C@@H]2[C@@H](c3ccc(-c4ccccc4)cc3)N3CCCC[C@@]3(C(=O)OC)[C@@H]2C1=O`, the inhibition was -2.94%.

Regarding `Cc1ccc(C(=O)OCC(=O)N2CC(C)CC(C)C2)cc1S(=O)(=O)N1CCCCC1` (configuration not stated), the inhibition is 1.6%.

In the case of `CC(OC(=O)CNC(=O)c1ccco1)C(=O)Nc1ccc(Cl)cn1` (configuration not stated), the inhibition is 1.63%.

Take `Cc1csc(NC(=O)CSc2nc(=O)n(CCCN(C)C)c3c2CCC3)n1`: the inhibition is 10.8%.

As to `OCC[C@H]1C[C@H](O)[C@@H](O)[C@]2(CCCCO2)O1`, the inhibition was 3.4%.

Turning to `O=C(Nc1ccc2nc3n(c(=O)c2c1)CCCC3)c1ccc(Cl)nc1`, the inhibition is -3.93%.

For the compound `CCOc1ccc(C(c2c(C)[nH][nH]c2=O)c2c(C)[nH][nH]c2=O)cc1OCC`, the inhibition was 23.6%.

`CCC1(c2ccccc2)NC(=O)N(CC(=O)Nc2ccccc2C(=O)NC2CCCC2)C1=O` (configuration not stated): the inhibition was 8.02%.

Take `COc1ccc2c(c1)C(=O)Nc1cc(Cl)ccc1N2`: the inhibition is 9.43%.

For `CN(C)CCN(C(=O)CN1C(=O)c2ccccc2C1=O)c1nc2cc3c(cc2s1)OCCO3`, the inhibition is 1.93%.

Regarding `COc1cc(C(=O)NC2CCN(Cc3ccccc3)CC2)cc(Cl)c1OC(C)C`, the inhibition is -0.77%.

On to `O=C(OCC(=O)N1CCCC1=O)c1cc(S(=O)(=O)N2CCOCC2)ccc1Cl`, for which the inhibition is 82% (active).

Take `CCOC(=O)C1=C(c2ccc(OC)cc2)C(=O)c2ccccc2C1=O`: the inhibition is 40.5% (active).

Turning to `Cn1c(-c2ccc(F)cc2)cc2onc(-c3ccccc3Cl)c2c1=O`, the inhibition was 2.68%.

Take `C#CCOCCOCCOCCNc1nc(N2CCN(C(=O)CCCCCCCCCCNC(=O)[C@H]([C@@H](C)CC)n3cc(CCCCN=C(N)N)nn3)CC2)nc(N2CCN(C(=O)CCCCCCCCCCNC(=O)[C@H](CO)n3cc(CCCSC)nn3)CC2)n1`: the inhibition was 0.8%.

On to `COc1ccc2oc(C(=O)N(CC(C)C)C3CCS(=O)(=O)C3)c(C)c2c1` (configuration not stated), for which the inhibition is -0.98%.

For `CCOC(=O)N1CCC(c2cc(=O)n(-c3ccccc3)[nH]2)CC1`, the inhibition was 37.3% (active).

As to `S=c1[nH]nc(-c2ccc(Cl)cc2)n1CC1CCCO1` (configuration not stated), the inhibition was 6.47%.

For the compound `Cn1c(-c2ccco2)nc2cc3ccccc3cc21`, the inhibition is 1.91%.

For the compound `COc1ccc(-c2csc(Cc3nc(O)cs3)n2)cc1`, the inhibition is 8.36%.

For `Cc1oc2c(c1C(=O)N1CCOCC1)C(=O)c1ccccc1C2=O`, the inhibition was 49% (active).

Consider `Cc1cc(C(=O)N/N=C/c2ccccc2[N+](=O)[O-])c(C)o1`, for which the inhibition was -0.23%.

For the compound `COc1ccc(N=C(C)c2sc3ccccc3c2O)cc1`, the inhibition was 3.42%.

Turning to `Cc1c(C)n2c(SCC(=O)N3CCCC3)nnc2[nH]c1=O`, the inhibition is 4.38%.

On to `CN1CCN(/N=C2/C(=O)Nc3ccc([N+](=O)[O-])cc32)CC1`, for which the inhibition is 37.1% (active).

As to `Cc1cccc(N2CC(C(=O)Nc3ccccc3N3CCCC3)CC2=O)c1C` (configuration not stated), the inhibition is -3.75%.

For the compound `CCn1cc(C(=O)NC2CCCCCC2)c(=O)c2cc(S(=O)(=O)N3CCCCC3)ccc21`, the inhibition was 0.56%.

Regarding `CCOC(=O)c1cc(NC(=O)c2cccnc2)ccn1`, the inhibition was 11.6%.

`CCN1CCN(C(=O)N[C@@H](C(=O)N[C@@H]2C(=O)N3C(C(=O)O)=C(CSc4nnnn4C)CS[C@H]23)c2ccc(O)cc2)C(=O)C1=O`: the inhibition is -2.08%.

For `CCOc1ccc(/C=C/C(=O)N(CC)CC(=O)NCc2cccs2)cc1OC`, the inhibition was 19.7%.

With `O=C(NCCC1CCCCN1S(=O)(=O)c1ccc(Cl)cc1)C(=O)NCc1ccco1` (configuration not stated), the inhibition is -0.26%.

Consider `Cc1nn(-c2ccccc2)c2c1C(c1ccc(F)cc1)C(C#N)=C(N)O2` (configuration not stated), for which the inhibition is 25.3%.
